MITF inh: MITF inhibitors, primary screen, biochemical, AlphaScreen, human | Microphthalmia-associated transcription factor (Homo sapiens), O75030 | inhibition, % at 2.6 µM | actives 0.91% (n = 650,000) | AlphaScreen MITF homodimerization, bead proximity signal; in the data active means inhibition above about 50%
Target sequence (O75030 whole entry, looked up): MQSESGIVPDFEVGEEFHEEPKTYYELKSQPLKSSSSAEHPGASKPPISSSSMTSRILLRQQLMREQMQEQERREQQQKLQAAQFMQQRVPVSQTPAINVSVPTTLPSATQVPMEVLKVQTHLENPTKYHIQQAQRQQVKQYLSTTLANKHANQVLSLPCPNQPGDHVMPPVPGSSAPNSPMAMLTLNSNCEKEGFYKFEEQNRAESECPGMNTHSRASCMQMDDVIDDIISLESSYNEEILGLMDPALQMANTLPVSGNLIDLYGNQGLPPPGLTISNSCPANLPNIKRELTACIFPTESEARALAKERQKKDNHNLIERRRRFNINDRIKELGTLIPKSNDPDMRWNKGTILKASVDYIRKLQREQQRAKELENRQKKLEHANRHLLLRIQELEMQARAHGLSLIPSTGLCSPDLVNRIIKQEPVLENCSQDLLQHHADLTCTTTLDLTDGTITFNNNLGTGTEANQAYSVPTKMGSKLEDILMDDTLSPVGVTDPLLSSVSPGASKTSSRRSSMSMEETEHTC
TEAD-YAP block: TEAD-YAP interaction inhibition, primary screen, TEAD-YAP interaction inhibitor project, luminescence, HEK-TIYL cells; TEAD-Gal4/YAP UAS-luciferase luminescence; inhibition, % at 9.12 µM; actives 1.4% (n = 640,000); AID 1259422, 2018; in the data active means inhibition above about 32%
GPR151 activ: activators of human GPR151, primary screen, cell-based, PathHunter beta-arrestin, luminescence | AID 1508602, 2020 | PathHunter beta-arrestin GPR151 cells | actives 1% (n = 650,000) | activation, % at 11.2 µM; in the data active means activation above about 4.9%
FBW7 act: FBW7 E3 ligase activators, primary screen, biochemical, AlphaScreen, human; F-box/WD repeat-containing protein 7 (Homo sapiens), Q969H0; AlphaScreen FBW7–phospho-cyclin E peptide binding, activator screen; normalized activity (activation), % at 26.1 µM; actives 0.13% (n = 650,000); AID 1259310, 2017; in the data active means normalized activity above about 1.9%;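 further: purified mutant Fbw7 with reduced substrate affinity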
A number is an active result; 0 = inactive; - = not tested or not shown. An excerpt weighted towards active compounds, which were near 3.5% of everything screened.

SMILES | MITF inh | TEAD-YAP block | GPR151 activ | FBW7 act
COc1ccc(N2CC(CNC(=O)c3ccccc3F)CC2=O)cc1 (centres undefined) | 0 | 0 | 0 | 0
C=CCc1cccc(/C=N/NC(=O)c2ccccc2O)c1O | 0 | 42.5 | 0 | 0
COCCOC(=O)c1[nH]c2c(c1C)C(=O)CC(c1ccc(F)cc1)C2 (centres undefined) | 0 | 35 | 0 | 0
COc1ccc(C2CC(c3c(O)cc(C)oc3=O)=Nc3ccccc3S2)cc1O (centres undefined) | 0 | 62 | 0 | 0
COc1cc(/C=C2\C(=O)ON=C2C)cc(Cl)c1OC(C)C | 75 | 0 | 0 | 0
Cc1n[nH]c(=O)nc1N/N=C/c1ccc(O)cc1 | 0 | 0 | 0 | 0
Cc1ccc(C(=O)Cn2c(C(=O)O)cc3ccccc32)cc1 | 0 | 0 | 0 | 0
COc1ccc(-c2nc3ccccc3s2)cc1OC(C)=O | 0 | 58.0 | 0 | 0
CCOC(=O)C1NC(=S)N(c2ccc(CC)cc2)C1=O (centres undefined) | 0 | 0 | 0 | 0
O=C(c1cccnc1)N1C2C=CC(C2)C1(C(F)(F)F)C(F)(F)F (centres undefined) | 0 | 0 | 0 | 0
COc1cccc(C(=O)NC(c2ccco2)c2cc(Cl)c3cccnc3c2O)c1 (centres undefined) | 0 | 79 | 0 | 0
CCCCNC(=O)c1cc(-c2cccc(O)c2)on1 | 0 | 36 | 0 | 0
COC(=O)c1nc2n(n1)C(c1ccc(F)cc1)C1=C(CC(C)(C)CC1=O)N2 (centres undefined) | 0 | 0 | 0 | 0
Cc1nc2cc(NCc3nc4ccccc4n3C)ccc2n1C | 0 | 81 | 0 | 0
O=C(c1ccc(-c2nnc(-c3ccccc3)o2)cc1)N1CCOCC1 | 0 | 43 | 0 | 0
O=C(c1ccc2nc(NC(=O)C34CC5CC(CC(C5)C3)C4)sc2c1)N1CCOCC1 | 0 | 0 | 0 | 0
Cc1sc(NC(=O)CN(C(=O)c2ccccc2)C2CCCCC2)c(C(N)=O)c1C | 0 | 36.5 | 0 | 0
O=C(COc1ccc(/C=C2/NC(=O)N(c3ccccc3)C2=O)cc1)Nc1ccc(F)cc1 | 0 | 0 | 0 | 0
COc1ccc2cc3c(N)nn(C(=O)c4cccc(Cl)c4)c3nc2c1 | 0 | 0 | 0 | 0
O=C1CCCN1CCCNc1nc(Nc2ccccc2)nc2c1ncn2-c1ccsc1 | 0 | 65 | 0 | 0
Cc1nc2sccn2c1-c1csc(Nc2ccc(Br)cc2)n1 | 0 | 49.5 | 0 | 0
CC(=O)c1ccc2c(c1)C1C=CCC1C(c1ccccc1F)N2 (centres undefined) | 0 | 0 | 0 | 0
CO[C@@H]1[C@@H](OC2OC(C)C(OC3CC(C)(O)C(O)C(C)O3)C(N(C)C)C2O)[C@@H](CC=O)C[C@@H](C)[C@@H](OC2CCC(N(C)C)C(C)O2)/C=C/C=C/C[C@@H](C)OC(=O)C[C@H]1O (some centres undefined) | 0 | - | 0 | 0
Cc1ccc(C)c(OCC(O)CN2CCCCC2)c1 (centres undefined) | 0 | 0 | 0 | 0
COc1cc(CN2CCCCCC2)cc(OC)c1 | 0 | 0 | 0 | 0
SMILES | MITF inh | TEAD-YAP block | GPR151 activ | FBW7 act
Cc1cc(Nc2ccc(F)cc2)n2ncnc2n1 | 0 | 0 | 0 | 0
Cc1ccc(C(=O)O)cc1-c1ccc(/C=C2/SC(=O)NC2=O)o1 | 0 | 0 | 0 | 0
N#Cc1c(-n2ncnc2-c2cccs2)sc2c1CCCCC2 | 0 | 64 | 0 | 0
CC1=NN(c2ccccc2)C(=O)C1C(=O)c1ccccc1 (centres undefined) | 0 | 0 | 0 | 0
CCOc1ccc(N(CC(=O)Nc2ccccc2C)S(=O)(=O)c2c(C)noc2C)cc1 | 0 | 55 | 0 | 0
O=C(Nc1ccc(F)cc1)c1cccc(S(=O)(=O)N2CCCc3ccccc32)c1 | 0 | 40 | 0 | 0
COc1cc2ccccc2cc1/C(O)=C(\C#N)c1nc2ccccc2[nH]1 | 0 | 0 | 0 | 0
Cc1c(NC(=O)c2cc(-c3cccc(Br)c3)nc3ccccc23)c(=O)n(-c2ccccc2)n1C | 0 | 0 | 0 | 0
COc1cccc(/C=N/NC(=O)C(=O)Nc2ccccc2OC(F)(F)C(F)F)c1O | 0 | 65 | 0 | 0
CCN1C=C/C(=C/c2cccc[n+]2C)c2ccccc21 | 0 | 82.0 | 0 | 0
COCCCNC(=O)c1c(NC(=O)Cc2coc3ccc(C)cc23)sc2c1CCCC2 | 0 | 48 | 0 | 0
CC1(C)c2ccccc2N2CC(=O)NC21/C=C/c1ccccc1 (centres undefined) | 0 | 0 | 0 | 0
O=C1c2ccccc2NC2(CCCCC2)N1c1ccc(O)cc1 | 0 | 58 | 0 | 0
COc1cc2ncnc(NC3CCN(Cc4ccccc4)CC3)c2cc1OC | - | - | 0 | -
COc1ccc(CCNc2nc(NC(C)(C)CO)nc(N3CCCC3)n2)cc1OC | 0 | 0 | 0 | 0
CN(C)CCOC(=O)C(C)(c1ccccc1)c1ccccc1 | 0 | 0 | 0 | 0
CC(C)(C)c1ccc(OCC(=O)Nc2nccs2)cc1 | 0 | 74.2 | 0 | 0
CCOC(=O)/C(=C\N(C)C)C(=O)c1cc([N+](=O)[O-])c(Cl)cc1Cl | 0 | 38 | 0 | 0
COc1ccc(C(=O)Cn2c(-c3nnc(C(C)C)o3)cc3ccccc32)cc1 | 0 | 0 | 0 | 0
CCOC(=O)CCN(Cc1ccc(Cl)cc1)S(=O)(=O)c1ccc(Br)cc1 | 0 | 0 | 0 | 0
O=C(N/N=C\c1ccc(O)cc1O)c1cnccn1 | 79.1 | 0 | 0 | 0
O=C(N/N=C/c1cc(Cl)ccc1O)c1ccc(F)cc1 | 0 | 66.6 | 0 | 0
CC1CCCCC1N1C(=O)NC(=O)C1=O (centres undefined) | 0 | 0 | 0 | 0
CC1CCN(C(=O)Cn2c3ccccc3c3cn[nH]c(=O)c32)CC1 | 0 | 0 | 0 | 0
CCC(=O)NC(c1ccc(OC)c(OC)c1)c1cc(Cl)c2cccnc2c1O (centres undefined) | 0 | 46 | 0 | 0
SMILES | MITF inh | TEAD-YAP block | GPR151 activ | FBW7 act
Cc1cc(=O)nc2c3ccccc3n(CC(=O)NC3CCCCC3C)n12 (centres undefined) | 0 | 0 | 0 | 0
CCOC(=O)Cn1cc(C(=O)OC)c2ccccc21 | 0 | 0 | 0 | 2.3
COc1ccc(Nc2cc(C)nc(-n3nc(C)cc3C)n2)cc1OC | 0 | 69.2 | 0 | 0
COc1ccccc1N(/C=C1\Sc2ccccc2C1=O)C(C)=O | 0 | 79 | 0 | 0
COc1cc(-c2cc(=O)c3cc(O)ccc3o2)cc(OC)c1OC | 0 | 0 | 0 | 0
O=C(Oc1c(Br)cc(Cl)c2cccnc12)N1CCCCC1 | 0 | 0 | 0 | 0
CCOC(=O)C1=C(C(=O)OCC)SC(=C2C(=S)C(C)(C)N(C(=O)c3ccc(F)cc3)c3ccc(C)cc32)S1 | 0 | 0 | 0 | 0
Cc1ccc(/C=C2\SC(=S)N(NC(=O)c3ccc(O)cc3)C2=O)o1 | 54.1 | 0 | 0 | 0
Cc1ccc(C)n1-c1ccccc1N | 0 | 51 | 0 | 0
O=C1CCCc2oc3c(Cl)cc(NS(=O)(=O)c4ccccc4)cc3c21 | 0 | 0 | 0 | 0
COc1ccc(CNc2cc(C)nc(-c3ccccc3)n2)cc1 | 0 | 0 | 0 | 0
Cn1cnc(-c2ccc3cnc(Nc4ccc(-n5cnc(N6CCOCC6)n5)cc4)nc3c2)n1 | 0 | 0 | 0 | 0

Screens deposited in PubChem by The Scripps Research Institute Molecular Screening Center.
